Source: PubChem BioAssay (NCI)
The panel holds about 79,000 compounds, 15% with a hit somewhere; the sample as a whole holds those more often. Activity calls are given as the source filed them. Rule as the data show it: active = growth inhibition above about 70%; inactive = the rest.

assay: NCI Yeast Anticancer Drug Screen. Data for the rad50 strain (AID 155);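 also: 0% = growth of vehicle-only cultures of the same strain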; settings: S. cerevisiae rad50 strain growth inhibition; at 100.0 µM; active compounds read high
Procedure, shortened: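 Genetically altered yeast (DNA repair pathway); compound treatment; growth inhibition vs vehicle ctrl.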

Compound	growth inhibition
O=CC=C(c1ccccc1)c1ccccc1	98% (active)
FC(F)(F)c1nc2nc(Cl)c(Cl)nc2n1CCCN1CCOCC1	27% (inactive)
BrCC[P+](c1ccccc1)(c1ccccc1)c1ccccc1	95% (active)
N#CSc1ccc(S(N)(=O)=O)cc1	73% (active)
O=[N+]([O-])c1ccc2nc3ccccc3cc2c1	95% (active)
O=C(NC(Nc1ccc(F)c(Cl)c1)(C(F)(F)F)C(F)(F)F)C(C(F)(F)F)C(F)(F)F	96% (active)
O=C(/C=C\c1ccc(Cl)cc1Cl)c1cccs1	5% (inactive)
O=C(NCCCCNCCCNC(=O)c1cc(-c2ccccc2)nc2ccccc12)c1cc(-c2ccccc2)nc2ccccc12	92% (active)
NC(=NCc1ccccc1)N/N=C\c1ccnc2ccccc12	39% (inactive)
CCCCN(CCCC)CCSc1ccc(Cl)cc1	96% (active)
COc1cc(C2C3=C(COC3=O)Oc3cc4c(cc32)OCO4)ccc1O (stereo not drawn)	73% (active)
C#CCCCc1ccccc1	65% (inactive)
CCc1ccc(NS(=O)(=O)c2ccccc2)c([N+](=O)[O-])c1	72% (active)
COc1ccc(C2c3cc4c(cc3OC(C)(O)C2C)OCO4)c(OC)c1 (stereo not drawn)	98% (active)
COC(=O)c1ccc(CCC2=CC(=O)C(Br)=CC2=O)cc1	34% (inactive)
NNC(=O)CCc1ccc2ccc3ccccc3c2c1	58% (inactive)
Cn1c2ccccc2c(=O)c2cc(NC(=O)CCCCC(=O)Nc3ccc4c(c3)c(=O)c3ccccc3n4C)ccc21	78% (active)
CC(CC(C)(C)[N+](C)(C)C)[N+](C)(C)C (stereo not drawn)	0% (inactive)
CC1CCN(CCC(=O)c2ccc(Cl)cc2)CC1	56% (inactive)
CCCCCCCCCCCCCCC(C(=O)[O-])[n+]1ccccc1 (stereo not drawn)	97% (active)

Compound	growth inhibition
CNC1C(OC2C(OC3C(O)C(O)C(N=C(N)N)C(O)C3N=C(N)N)OC(C)C2(O)CO)OC(CO)C(O)C1O (stereo not drawn)	-11% (inactive)
O=C(O)c1ccccc1-c1ccccc1C(=O)Nc1ccc2c(c1)Cc1ccccc1-2	88% (active)
O=[N+]([O-])c1cccc2nc3ccccc3c(NCCCN3CCOCC3)c12	98% (active)
C=CC(C)(O)CCC1C(=C)C(O)CC2C(C)(C)CCCC12C (stereo not drawn)	84% (active)
CN1c2ccc(Cl)cc2C(=O)NC1c1ccc([N+](=O)[O-])s1 (stereo not drawn)	96% (active)
[O-][n+]1c2ccc(O)cc2nc2ccc(Br)cc21	87% (active)
O=C1c2ccccc2-c2nc3ccccc3nc21	83% (active)
CCCCN1C(=O)N(c2ccc(OCC)cc2)C2N(CCCC)C1C(C)(C)C2(C)C (stereo not drawn)	84% (active)
CO[C@H]1C[C@](C)(O)Cc2cc3c(c(O)c21)C(=O)c1c(O)cc2c(c1C3=O)O[C@@H]1O[C@@]2(C)[C@H](O)[C@@H](N(C)C)[C@@H]1O	85% (active)
COc1cc2c(cc1[N+](=O)[O-])C(=O)C(Br)(Br)CCC2	95% (active)
O=C1OC(CCl)CN1/N=C/c1ccc([N+](=O)[O-])o1 (stereo not drawn)	80% (active)
CN(C)CCOc1ccc2c(c1)C/C(=C/c1ncc([N+](=O)[O-])n1C)C2=O	91% (active)
CCCCCCCCCCCCCCCCCCN(C)CC(COP(=O)([O-])OCC[N+](C)(C)C)OC (stereo not drawn)	98% (active)
CC(C)c1ccccc1NC(=O)/C(Cl)=C(\Cl)C(=O)O	98% (active)
O=[N+]([O-])C(=C(Sc1ccccc1)Sc1ccccc1)C(Cl)=C(Cl)Cl	50% (inactive)
C(=C\c1ccccc1)/COc1ccccc1C(N1CCOCC1)n1nc2ccccc2n1 (stereo not drawn)	97% (active)
O=C1C(Nc2ccccc2)=C(Oc2ccccc2)C(=O)c2ccccc21	38% (inactive)
CCN(CC)CCN1C(=O)c2cccc3cc(OC)cc(c23)C1=O	93% (active)
CN(C)Cc1cc(N=Nc2ccc(Cl)cc2)cc(CN(C)C)c1O	25% (inactive)

assay: NCI Yeast Anticancer Drug Screen. Data for the mec2-1 strain (AID 157); settings: S. cerevisiae mec2-1 strain, at 1.2 µM, active compounds read high
Procedure, shortened: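 Mutant yeast (mec2-1) grown with compound; growth inhibition relative to vehicle control reported.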

Compound	growth inhibition
O=CC=C(c1ccccc1)c1ccccc1	4% (inactive)
FC(F)(F)c1nc2nc(Cl)c(Cl)nc2n1CCCN1CCOCC1	2% (inactive)
BrCC[P+](c1ccccc1)(c1ccccc1)c1ccccc1	-74% (inactive)
N#CSc1ccc(S(N)(=O)=O)cc1	-84% (inactive)
O=[N+]([O-])c1ccc2nc3ccccc3cc2c1	-2% (inactive)
O=C(NC(Nc1ccc(F)c(Cl)c1)(C(F)(F)F)C(F)(F)F)C(C(F)(F)F)C(F)(F)F	8% (inactive)
O=C(/C=C\c1ccc(Cl)cc1Cl)c1cccs1	-6% (inactive)
O=C(NCCCCNCCCNC(=O)c1cc(-c2ccccc2)nc2ccccc12)c1cc(-c2ccccc2)nc2ccccc12	-1% (inactive)
NC(=NCc1ccccc1)N/N=C\c1ccnc2ccccc12	-1% (inactive)
CCCCN(CCCC)CCSc1ccc(Cl)cc1	-5% (inactive)
COc1cc(C2C3=C(COC3=O)Oc3cc4c(cc32)OCO4)ccc1O (stereo not drawn)	-3% (inactive)
C#CCCCc1ccccc1	-21% (inactive)
CCc1ccc(NS(=O)(=O)c2ccccc2)c([N+](=O)[O-])c1	1% (inactive)
COc1ccc(C2c3cc4c(cc3OC(C)(O)C2C)OCO4)c(OC)c1 (stereo not drawn)	3% (inactive)
COC(=O)c1ccc(CCC2=CC(=O)C(Br)=CC2=O)cc1	-7% (inactive)
NNC(=O)CCc1ccc2ccc3ccccc3c2c1	-1% (inactive)
Cn1c2ccccc2c(=O)c2cc(NC(=O)CCCCC(=O)Nc3ccc4c(c3)c(=O)c3ccccc3n4C)ccc21	-5% (inactive)
CC(CC(C)(C)[N+](C)(C)C)[N+](C)(C)C (stereo not drawn)	5% (inactive)
CC1CCN(CCC(=O)c2ccc(Cl)cc2)CC1	0% (inactive)
CCCCCCCCCCCCCCC(C(=O)[O-])[n+]1ccccc1 (stereo not drawn)	3% (inactive)

Compound	growth inhibition
CNC1C(OC2C(OC3C(O)C(O)C(N=C(N)N)C(O)C3N=C(N)N)OC(C)C2(O)CO)OC(CO)C(O)C1O (stereo not drawn)	-2% (inactive)
O=C(O)c1ccccc1-c1ccccc1C(=O)Nc1ccc2c(c1)Cc1ccccc1-2	8% (inactive)
O=[N+]([O-])c1cccc2nc3ccccc3c(NCCCN3CCOCC3)c12	90% (active)
C=CC(C)(O)CCC1C(=C)C(O)CC2C(C)(C)CCCC12C (stereo not drawn)	-3% (inactive)
CN1c2ccc(Cl)cc2C(=O)NC1c1ccc([N+](=O)[O-])s1 (stereo not drawn)	-7% (inactive)
[O-][n+]1c2ccc(O)cc2nc2ccc(Br)cc21	-1% (inactive)
O=C1c2ccccc2-c2nc3ccccc3nc21	-79% (inactive)
CCCCN1C(=O)N(c2ccc(OCC)cc2)C2N(CCCC)C1C(C)(C)C2(C)C (stereo not drawn)	-5% (inactive)
CO[C@H]1C[C@](C)(O)Cc2cc3c(c(O)c21)C(=O)c1c(O)cc2c(c1C3=O)O[C@@H]1O[C@@]2(C)[C@H](O)[C@@H](N(C)C)[C@@H]1O	-19% (inactive)
COc1cc2c(cc1[N+](=O)[O-])C(=O)C(Br)(Br)CCC2	35% (inactive)
O=C1OC(CCl)CN1/N=C/c1ccc([N+](=O)[O-])o1 (stereo not drawn)	-4% (inactive)
CN(C)CCOc1ccc2c(c1)C/C(=C/c1ncc([N+](=O)[O-])n1C)C2=O	31% (inactive)
CCCCCCCCCCCCCCCCCCN(C)CC(COP(=O)([O-])OCC[N+](C)(C)C)OC (stereo not drawn)	13% (inactive)
CC(C)c1ccccc1NC(=O)/C(Cl)=C(\Cl)C(=O)O	1% (inactive)
O=[N+]([O-])C(=C(Sc1ccccc1)Sc1ccccc1)C(Cl)=C(Cl)Cl	12% (inactive)
C(=C\c1ccccc1)/COc1ccccc1C(N1CCOCC1)n1nc2ccccc2n1 (stereo not drawn)	-19% (inactive)
O=C1C(Nc2ccccc2)=C(Oc2ccccc2)C(=O)c2ccccc21	2% (inactive)
CCN(CC)CCN1C(=O)c2cccc3cc(OC)cc(c23)C1=O	-10% (inactive)
CN(C)Cc1cc(N=Nc2ccc(Cl)cc2)cc(CN(C)C)c1O	15% (inactive)
